system: Plasmodium falciparum; test: GSK_TCMDC: Inhibition of Plasmodium falciparum 3D7 in whole red blood cells, using parasite LDH activity as an index of growth. Test compounds present at 2uM; assay type: functional

In order of rising Inhibition:
1. Cc1cc(NC(=O)c2cccs2)ccc1OC1CCN(Cc2ccccc2)C1.O=C(O)C(F)(F)F (stereo not given)  84%
2. O=C(Nc1nc(-c2cc(F)ccc2F)cs1)c1cncc(Br)c1  85%
3. N#Cc1ccc(-c2ccc(C(=O)NCCCCN3CCC(c4ccc5c(c4OCC(N)=O)CCCC5)CC3)cc2)cc1  87%
4. CC1CN(Cc2cccc(-c3ccc(-c4nc5cc(F)ccc5[nH]4)cc3)c2)CC(C)O1.O=C(O)C(F)(F)F (stereo not given)  87%
5. O=C(Nc1cccc(CN2CCCN(Cc3ccc4c(c3)OCO4)CC2)c1)c1ccc(Cl)c(Cl)c1.O=C(O)C(F)(F)F  92%
6. CC(=O)c1c(C)[nH]c(C(=O)Nc2ccc(-c3nc4ccc(C)cc4s3)cc2)c1C  92%
7. O=C(Nc1cccc(CN2CCCN(CCc3ccccc3)CC2)c1)c1cc2ccccc2s1.O=C(O)C(F)(F)F  93%
8. CC(C)C[C@@H](/C=N/N1CC(=O)NC1=O)NC(=O)[C@H](CC(C)C)NC(=O)c1ccc(OCCN2CCOCC2)cc1  94%
9. CC(C)CNCc1cccc(-c2ccc(CNc3ccc4ncccc4c3)cc2)c1.O=C(O)C(F)(F)F  94%
10. CCCCCC(=O)N1CCOC(CCN2CCc3c(c4ccccc4n3C)C2)(c2ccc(Cl)c(Cl)c2)C1 (stereo not given)  95%
11. COc1ccc(C(=O)CCC(=O)N(Cc2ccc(-c3ccc(CNCCc4ccc(S(C)(=O)=O)cc4)cn3)cc2)Cc2ccc3c(c2)OCO3)cc1F.O=C(O)C(F)(F)F  95%
12. O=C(Nc1cccc(CN2CCN(C(=O)c3cccs3)CC2)c1)c1cccs1.O=C(O)C(F)(F)F  95%
13. O=C(NCCN1CCCC1)N1CCCN(c2ncnc3cc(-c4ccc(Cl)cc4)sc23)CC1.O=C(O)C(F)(F)F  96%
14. O=C(N[C@@H](Cc1ccccc1)C(=O)NC1CCCCC1)c1ccc(O)c(-c2cccc(C(F)(F)F)c2)c1  96%
15. O=C(Nc1ccc(Cl)c(Cl)c1)N(Cc1ccccc1Br)C1CCNCC1  96%
16. Br.C=CCN1Cc2c(O)cccc2C(c2ccc(O)c(O)c2)C1 (stereo not given)  97%
17. CCC(C)NC(=O)Nc1ccc(-c2cccc(-c3nc4cc(C(F)(F)F)ccc4[nH]3)c2)cc1 (stereo not given)  97%
18. O=C(NC1CCCCC1)N(CCCn1ccnc1)Cc1csc(-c2ccc(CNCc3ccccc3)cc2)n1.O=C(O)C(F)(F)F  97%
19. Cc1cc(CNCCCCCNCc2cccc([N+](=O)[O-])c2)ccc1O  98%
20. O=C(Nc1ccc(Cl)c(Cl)c1)N1CCC(CNCc2cccc([N+](=O)[O-])c2)CC1.O=C(O)C(F)(F)F  98%
21. Cl.O=C(Nc1ccccc1)c1cccc(Nc2nccc(Nc3ccc(Oc4ccccc4)cc3)n2)c1  98%
22. O=C(/C=C/c1ccc(Cl)c(Cl)c1)NCCCCCN1CCC(NC(=S)Nc2cccc(Cl)c2)CC1  99%
23. CCCCCC(C)N/C(=N/c1ccccc1Br)Nc1ccc([N+](=O)[O-])cc1O (stereo not given)  99%
24. O=C(/C=C/c1ccc(Cl)c(Cl)c1)NCCCCCN1CCCN(C(=O)Nc2ccc(Br)cc2)CC1  99%
25. O=C(Nc1cccc([N+](=O)[O-])c1)N(Cc1ccc(Cl)c(Cl)c1)C1CCNCC1  99%
26. O=C(NCCNc1ccnc(Nc2ccc(F)cc2)n1)c1cc2ccccc2s1  99%
27. COc1cc(OC)c2c(C)cc(NCCCn3ccnc3)nc2c1  100%
28. CC(C)(C)c1ccc(CN2CCC(CNC(=O)c3cc(-c4ccccc4F)cs3)C2)cc1.O=C(O)C(F)(F)F (stereo not given)  100%
29. N#Cc1cncc(-c2nc3c(N4CCC(N5CCCC5)CC4)cccc3n2CCNCc2ccccc2)c1.O=C(O)C(F)(F)F  100%
30. COc1ccc2[nH]ccc(=NN=Cc3cccc(Cl)c3)c2c1  100%
31. Cc1cccc2[nH]c(-c3cc(-c4cn[nH]c4)cnc3N)nc12  100%
32. Cc1cc(N2CCCC2)nc(NC(=N)Nc2cccc(C(F)(F)F)c2)n1  100%
33. N#Cc1ccc(N2CCN(Cc3ccc(-c4ccc(-c5nc6cc(C(F)(F)F)ccc6[nH]5)s4)cc3)CC2)nc1.O=C(O)C(F)(F)F  100%
34. COC(=O)c1cccc(CNCc2ccc(-c3ccc(-c4nc5ccccc5[nH]4)s3)cc2)c1.O=C(O)C(F)(F)F  100%
35. Cc1cccc2nc(-c3ccc(-c4ccc(NC(=O)Nc5ccsc5)cc4)cc3)[nH]c12  100%

Reference: ChEMBL document CHEMBL1157539, “Thousands of chemical starting points for antimalarial lead identification” (Nature, 2010)
